SMILES strings stand for the structures. Among all 360,000 compounds or so, about 350 (0.097%) were called active. This excerpt belongs to a sample that is enriched for actives. A number with no mark means an inactive call. No stated cut-off is given here; in the data, active means inhibition above about 16% (passing the limit was not always enough); inconclusive means no clear call, values can overlap the other calls; inactive means below that.

By inhibition is commonly meant the drop in the measured response relative to a control, in per cent.

The subject of this assay is UDP-N-acetylbacillosamine N-acetyltransferase PglD (Campylobacter jejuni). Description: blockers of PglD enzyme activity – biochemical, DTNB colorimetric, single point, primary screen (AID 602405). Particulars: purified PglD enzyme, DTNB colorimetric CoA detection; at 12.5 µM; stronger effect = higher value.
With `C[C@@H]1CN([C@@H](C)CO)C(=O)c2cc(NS(C)(=O)=O)ccc2O[C@@H](C)CCCCO[C@@H]1CN(C)C(=O)c1ccccc1`, the inhibition is 2.15%.

`O=C(N[C@H]1C=C[C@@H](CC(=O)N2CCN(c3ccccc3)CC2)O[C@@H]1CO)c1ccncc1`: the inhibition was 1.58%.

With `CC(C)NC(=O)N1[C@@H]2CN(C(=O)Nc3ccc(F)cc3)c3ccccc3[C@@H]2[C@@H]1CO`, the inhibition is 2.48%.

As for `C[C@H]1CCCCO[C@H](CN(C)CC2CC2)[C@@H](C)CN([C@@H](C)CO)C(=O)c2cc(NS(C)(=O)=O)ccc2O1`, the inhibition is 32%.

Take `CN1C(=O)c2cc(NC(=O)c3cccc(F)c3)ccc2OC[C@@H]2O[C@H](CC(=O)N3CCc4ccccc4C3)CC[C@@H]21`: the inhibition was -1.96%.

As to `CO[C@@H]1CN(C)C(=O)c2ccc(NC(=O)C3CCCCC3)cc2OC[C@@H](C)N(Cc2nccs2)C[C@@H]1C`, the inhibition is 1.22%.

Consider `Cc1noc(C)c1NC(=O)Nc1ccc2c(c1)C(=O)N([C@@H](C)CO)C[C@H](C)[C@H](CN(C)Cc1ccc(C(=O)O)cc1)OCCCC[C@@H](C)O2`, for which the inhibition is 0.986%.

With `O=C(c1cccc(Cl)c1)N1CCN(Cc2ccccc2)CC1`, the inhibition is -4.44%.

For `O=C(CNC(=O)c1ccco1)NNC(=O)c1ccc(Br)cc1`, the inhibition was 2.58%.

Turning to `C[C@H]1CCCCO[C@H](CN(C)C(=O)CCC(F)(F)F)[C@@H](C)CN([C@@H](C)CO)C(=O)c2cc(NC(=O)Nc3ccc4c(c3)OCO4)ccc2O1`, the inhibition is 0.932%.

`CC(=O)Nc1ccc(OC(=O)COc2ccc(Br)cc2)cc1`: the inhibition is 83.3% (active).

As for `CN1C(=O)c2cc(NC(=O)C3CC3)ccc2OC[C@@H]2O[C@H](CC(=O)NCC3CCCCC3)CC[C@@H]21`, the inhibition was 0.676%.

For the compound `CCCOc1ccc(F)cc1-c1cc(C(=O)Nc2ccc(F)c(Cl)c2)[nH]n1`, the inhibition was -24.9%.

As to `C=CCOC(=O)C1=C(C)NC(C)=C(C(=O)OCC=C)C1c1cccs1`, the inhibition was -1.12%.

With `C[C@@H]1CN([C@H](C)CO)S(=O)(=O)c2ccc(-c3cccc(C#N)c3)cc2O[C@@H]1CN(C)C(=O)Nc1ccccc1F`, the inhibition is -1.07%.

For the compound `CC(C)C(=O)Nc1ccc2c(c1)C(=O)N(C)[C@@H]1CC[C@@H](CC(=O)NCCc3ccccc3)O[C@H]1CO2`, the inhibition was -3.51%.

Take `COCCNC(=O)C[C@H]1CC[C@@H]2[C@H](COc3ccc(NC(=O)Nc4cccc(F)c4)cc3C(=O)N2C)O1`: the inhibition is 0.139%.

With `COc1ccc(NC(=O)Nc2cccc3c2O[C@H](CN(C)S(=O)(=O)c2ccc(F)cc2)[C@H](C)CN([C@H](C)CO)C3=O)cc1`, the inhibition is 2.54%.

On to `CCC(=O)Nc1ccc2c(c1)C(=O)N(C)C[C@@H](OC)[C@@H](C)CN(Cc1ccccc1F)[C@H](C)CO2`, for which the inhibition was 2.28%.

For `O=C(COc1ccc(Br)cc1)OCC(=O)c1ccc[nH]1`, the inhibition is 0.716%.

As for `CCN(CC(=O)Nc1ccc(C)c(S(=O)(=O)N(C)C)c1)Cc1ccccc1`, the inhibition was -3.38%.

For `C[C@@H]1CCCCO[C@@H](CN(C)Cc2ccc(C(=O)O)cc2)[C@H](C)CN([C@H](C)CO)C(=O)c2cc(NC(=O)Nc3ccc(F)cc3)ccc2O1`, the inhibition was 0.576%.

With `CSCCC(NC(=O)c1ccccc1)C(=O)N1CCCCCCC1` (centres undefined), the inhibition is 6.24%.

In the case of `C[C@H]1CN([C@@H](C)CO)C(=O)c2cc(N(C)C)ccc2O[C@@H]1CN(C)S(=O)(=O)c1ccc(Cl)cc1`, the inhibition was 14.8%.

Turning to `C[C@@H]1CN([C@@H](C)CO)C(=O)c2cc(C3=CCCCC3)cnc2O[C@H]1CN(C)CC1CCOCC1`, the inhibition is 4.78%.

Regarding `CO[C@H]1CN(C)C(=O)c2ccc(NC(=O)c3cnccn3)cc2OC[C@@H](C)N(C(C)=O)C[C@H]1C`, the inhibition is -1.18%.

As for `COc1cccc(S(=O)(=O)N2CCCCN3[C@H](CO)[C@H](c4ccc(-c5ccncc5)cc4)[C@H]3C2)c1`, the inhibition is 2.87%.

`COc1ccc(-c2ccc3c(c2)O[C@@H](CN(C)CC2CCOCC2)[C@@H](C)CN([C@@H](C)CO)S3(=O)=O)cc1`: the inhibition was -0.251%.

Consider `COc1cccc(S(=O)(=O)N[C@@H]2C=C[C@H](CC(=O)NC3CCC3)O[C@H]2CO)c1`, for which the inhibition is -3.06%.

Take `CC(C)NC(=O)N[C@H]1C=C[C@H](CC(=O)NCCN2CCCC2)O[C@@H]1CO`: the inhibition is 0.57%.

Consider `CN(C)CC#Cc1ccc([C@H]2[C@H](CO)N3CCCCN(CC4CC4)C[C@@H]23)cc1`, for which the inhibition was 0.034%.

In the case of `C[C@@H]1CN([C@@H](C)CO)C(=O)c2cc(NC(=O)Cc3ccccc3)ccc2O[C@@H](C)CCCCO[C@H]1CN(C)C(=O)Nc1cccc2ccccc12`, the inhibition is -0.256%.

As for `O=C(CC1CC1)Nc1ccc2c(c1)[C@@H]1C[C@@H](CC(=O)NC3CCCCC3)O[C@@H](CO)[C@@H]1O2`, the inhibition is 0.63%.

Turning to `CCCN1C[C@H](C)[C@@H](OC)CN(C)C(=O)c2ccc(NC(=O)C3CCOCC3)cc2OC[C@H]1C`, the inhibition is 0.0955%.

As for `COc1ccc(CNC(=O)C2CCN(C(=O)c3ccccc3)CC2)cc1`, the inhibition was -3.01%.

On to `COc1cccc(NC(=O)N(C)C[C@H]2Oc3ncc(C4=CCCCC4)cc3C(=O)N([C@H](C)CO)C[C@H]2C)c1`, for which the inhibition was 10.3%.

For the compound `O=S1(=O)CC(NCc2ccccc2)C(Nc2ccc(Cl)cc2)C1` (centres undefined), the inhibition is 35.4% (active).

`CC(C)(C)c1ccc(CN2C(=O)c3ccccc3S2(=O)=O)cc1`: the inhibition was 41.7% (active).

Take `CO[C@@H]1CN(C)C(=O)c2ccc(NC(=O)c3ccc(F)cc3)cc2OC[C@H](C)N(C(=O)c2ccc(F)cc2)C[C@@H]1C`: the inhibition is -1.94%.

For `CCC(=O)Nc1ccc2c(c1)C(=O)N(C)C[C@@H](OC)[C@@H](C)CN(Cc1ccccc1OC)[C@H](C)CO2`, the inhibition is 0.2%.

For the compound `CN(C)C(=O)c1cccc(-c2ccc3c(c2)[C@@H]2[C@@H](CCN2Cc2nccs2)[C@@H](CO)N3)c1`, the inhibition was 0.288%.

Consider `C[C@H]1CN([C@@H](C)CO)C(=O)c2cccc(NC(=O)Nc3ccccc3)c2O[C@H]1CN(C)S(=O)(=O)c1ccc(Cl)cc1`, for which the inhibition is 1.05%.

On to `O=C1c2ccccc2S(=O)(=O)N1Cc1c(F)cccc1Cl`, for which the inhibition is -4.6%.

With `CCCOc1ccc(F)cc1-c1cc(C(=O)Nc2ccc(F)cc2)[nH]n1`, the inhibition is 21.5% (active).
